Among the data in PubChem BioAssay AID463173 (ICCB-Longwood Screening Facility, Harvard Medical School, 2010) are survival values, retold here.

Molecules are shown by their SMILES. Screen size: about 52,000 compounds; about 1,700 (3.3%) were called active. Cut-off read from the data, not from the text of the source: active = survival mostly below about 52% (no sharp cut-off); inactive = mostly above about 56%. Many of the other results were omitted from the sample, so actives are more common in it than they were.

The test system of the experiment is Wild type. The experiment can be described thus: S. aureus survival, RN4220 and DeltatarO strains – OD600, teichoic acid synthesis inhibitors, primary screen (AID 463173). The following applies: S. aureus RN4220 wild type/DeltatarO growth, OD600, 18 h, active compounds read low, screened at 18.75 µg/mL (by protocol).
For the compound `Cc1cccc(-n2c(SCC(=O)Nc3ccccc3C)nc3c(oc4ccccc43)c2=O)c1`, the survival was 86% (inactive).
On to `CCc1ccc(CNc2ncnc3onc(-c4ccc(Cl)cc4)c23)cc1`, for which the survival was 48% (inactive).
Consider `OCCNc1nc2ccccc2n1CCOc1ccccc1`, for which the survival is 115% (inactive).
As for `CCCCNc1nc2c(c(=O)n(Cc3ccc(Cl)c(Cl)c3)c(=O)n2C)n1C`, the survival is 1% (active).
Consider `N#Cc1c(N2C(=O)C3C4C=CC(C4)C3C2=O)sc2c1CCCC2` (centres undefined), for which the survival is 108% (inactive).
In the case of `COc1cc(Cl)c(C)cc1NC(=O)Cn1cc(S(=O)(=O)N2CCN(c3ccccc3F)CC2)c2ccccc2c1=O`, the survival is 68% (inactive).
To `Cc1cc(=O)c2cc(C(=O)Nc3ccc(F)cc3)ccc2[nH]1` belongs 87% (inactive); to `CCOc1ccc(NC(=O)Cn2c(=O)oc3cc(S(=O)(=O)NC4CCCC4)ccc32)cc1`, 81% (inactive); to `CCCCN1CC(c2nc3ccccc3n2CCCCOc2ccc(C)c(C)c2)CC1=O` (centres undefined), 24% (inactive).
For `Cc1ccnc(N2CCC(C(=O)NCc3ccc(F)cc3)CC2)n1`, the survival is 105% (inactive).
Regarding `COc1ccc(C2C=C(c3ccc(F)cc3)Nc3nc(-c4ccc(Cl)cc4)nn32)cc1` (centres undefined), the survival is 105% (inactive).
To `CCCOc1cccc(C2c3c(-c4ccccc4O)n[nH]c3C(=O)N2Cc2ccco2)c1` (centres undefined) belongs 11% (active); to `COc1ccc(Cc2nc3ccccc3n2Cc2ccccc2C)cc1`, 1% (active); to `COC(=O)c1cc(S(=O)(=O)N2CCN(c3ccc(C)cc3C)CC2)cn1C`, 65% (inactive).
For the compound `CC(C)c1ccc(-c2nc(C(N)=O)c3c(n2)n(-c2ccc4c(c2)OCO4)c(=O)n3C)cc1`, the survival is 60% (inactive).
To `Cc1ccc(CSc2nnc(-c3ccc(O)cc3)o2)cc1` belongs 108% (inactive); to `O=C(CSc1nc2c([nH]c3ccccc32)c(=O)n1-c1ccccc1)NCc1ccc(F)cc1`, 87% (inactive); to `Cc1ccc2nc(Cl)c3cc(C(=O)N4CCCCC4C)sc3c2c1` (centres undefined), 21% (inactive).
For the compound `COc1ccccc1C1c2c(-c3ccc(Cl)cc3)n[nH]c2C(=O)N1c1ccc(C)cc1` (centres undefined), the survival is 85% (inactive).
Regarding `COc1ccc(-c2cc3ncc(C(=O)c4cc([N+](=O)[O-])ccc4O)cn3n2)cc1`, the survival is 58% (inactive).
On to `CCCCOc1ccc(Cn2c(=O)oc3ccc(C)cc32)cc1`, for which the survival was 58% (inactive).
For the compound `CCc1ccc(NC(=O)CSc2nc(C)c(C(=O)Nc3ccccc3)c(-c3ccc(OC)c(OC)c3)c2C#N)cc1`, the survival was 85% (inactive).
In the case of `CCOC(=O)c1c(NC(=O)CCCOc2ccc(C)cc2)sc2c1CCC(C)C2` (centres undefined), the survival was 2% (active).
As for `Cc1ccc(SCc2nc(-c3ccc(C(=O)NCCc4ccc(Cl)cc4)cc3)oc2C)cc1`, the survival is -4% (active).
In the case of `CCCCS(=O)(=O)c1oc(-c2cccs2)nc1S(=O)(=O)c1ccc(F)cc1`, the survival is 82% (inactive).
With `O=C(CSc1nccn1Cc1ccc(Cl)cc1)Nc1nc2ccccc2s1`, the survival was 0% (active).
To `Cc1cccn2c(=O)cc(COc3ccc(NC(=O)COc4ccc(F)cc4)cc3)nc12` belongs 69% (inactive).
Turning to `COc1ccccc1CNC(=O)COCc1cc(-c2ccc3c(c2)OCO3)on1`, the survival is 19% (inactive).
To `O=C(Nc1cccc(C(F)(F)F)c1)c1cc(-c2ccc(Cl)s2)nc2ccccc12` belongs 100% (inactive); to `Cc1ccc(CCNC(=O)c2c(C)nn(-c3ccc(F)cc3)c2-n2cccc2)cc1`, 60% (inactive).
With `COc1ccc(-c2nc(-c3ccccc3)c(-c3ccc(O)cc3)[nH]2)cc1`, the survival is 3% (active).
Consider `Fc1ccc(-c2noc3ncnc(NCc4cccc(Cl)c4)c23)cc1`, for which the survival is 55% (inactive).
For `CNC(=O)c1c[nH]c2ccc(S(=O)(=O)Nc3cccc(Cl)c3C)cc2c1=O`, the survival is 82% (inactive).
In the case of `Cc1ccc2c(c1)-c1c(c(C(=O)NCCc3ccccc3)nn1C)CS2`, the survival was 10% (active).
In the case of `CC(C)c1ccc(Cn2c(COc3ccccc3)nc3ccccc32)cc1`, the survival was -1% (active).
On to `O=C(CN1C(=O)COc2ccc(S(=O)(=O)N3CCOCC3)cc21)N1CCN(c2ccccc2F)CC1`, for which the survival is 100% (inactive).
On to `COCCn1c(C)cc(O)c(C(c2ccccc2)N2CCN(C)CC2)c1=O` (centres undefined), for which the survival is 87% (inactive).
To `COc1ccc(CNC(=O)CCc2c(C)nc3nc(CNC(=O)OC(C)(C)C)nn3c2C)cc1` belongs 77% (inactive); to `Cc1cc2c(cc1S(=O)(=O)NCc1ccc(F)cc1)n(C)c(=O)c(=O)n2C`, 85% (inactive); to `COc1cccc(NS(=O)(=O)c2ccc3c(c2)[C@H]2C=CC[C@H]2[C@@H](c2ccccc2Cl)N3)c1`, 131% (inactive).
As for `Cc1ccc(NC(=O)CSc2nc3nc(C)c(Cc4ccccc4)c(C)n3n2)cc1`, the survival is 47% (inactive).
Regarding `CCOC(=O)c1cccc(Nc2ccc3cc(S(=O)(=O)N4CCCCC4)ccc3n2)c1`, the survival is -3% (active).
To `CC(C)(Oc1ccc(Cl)cc1)C(=O)Nc1ccc(-c2nc3ncccc3o2)cc1` belongs 74% (inactive).
Turning to `Cc1ccc(CNC(=O)CN2C(=O)C3CCCCN3c3ccc(C(=O)N4CCCC4)cc32)cc1` (centres undefined), the survival is 81% (inactive).
Turning to `COc1ccc(OCCn2c(C(C)Oc3ccccc3)nc3ccccc32)cc1` (centres undefined), the survival was 72% (inactive).
Then `COc1ccc(S(=O)(=O)N(CC(=O)N2CCC(C)CC2)c2ccc(C)cc2)cc1`, with 89% (inactive).
To `Cc1ccc(-c2nc(CCNC(=O)C(=O)Nc3ccc(C)c(Cl)c3)cs2)cc1` belongs 47% (inactive).
For `Cc1ccc(NC(=O)c2ccc(NC(=O)N3CCSc4ncccc43)cc2)c(C)c1`, the survival is 82% (inactive).
For `CCCn1c(SCC(=O)N2CCCC2)nnc1C(C)C`, the survival was 105% (inactive).
Take `CCOC(=O)c1cccc(NC(=O)N2CC(CC)Sc3ccccc32)c1` (centres undefined): the survival was 84% (inactive).
As to `O=C(Nc1ncn[nH]1)C(F)(F)C(F)F`, the survival was 108% (inactive).
In the case of `COc1ccc(-c2c3c(=O)n(C)c(=O)n(C)c3c3n2-c2ccccc2NC3c2ccccc2OC)cc1` (centres undefined), the survival is 64% (inactive).
Then `CN(C)CCNC(=O)c1ccc(-n2c(-c3ccccc3)cc3c2CCCCC3)cc1`, with 17% (inactive).
Then `COC(=O)C(C)n1cnc2sc3c(c2c1=O)CCCC3` (centres undefined), with 102% (inactive).
On to `COc1ccc(Cn2nnnc2CN2CCC(NC(=O)c3cccc(OC)c3)CC2)cc1`, for which the survival is 115% (inactive).
With `COc1cccc(NC(=O)C2CCC(CNS(=O)(=O)c3ccc4c(c3)CC(C)N4C(C)=O)CC2)c1` (centres undefined), the survival was 95% (inactive).
Then `O=C(CN1C(=O)CCn2nc(-c3ccccc3)cc21)NCc1ccc(Cl)cc1`, with -3% (active).
With `Cc1cc2c(cc1C)-n1c(-c3ccccc3)c3c(=O)n(C)c(=O)n(C)c3c1C(c1ccco1)N2` (centres undefined), the survival is 88% (inactive).
Take `Cc1ccc(C(=O)NCCSc2c(C)[nH]c3ccccc23)cc1C`: the survival was 19% (active).
To `CC(C)c1ccc(NS(=O)(=O)c2ccc3[nH]cc(C(=O)NC4CCCCC4)c(=O)c3c2)cc1` belongs 13% (inactive).
Consider `COc1ccc(C(=O)Nc2ccccc2-c2nc(-c3ccc(OC)cc3)no2)cc1`, for which the survival is 89% (inactive).
On to `COc1cc(OC)c(NC(=O)Nc2cccc(OCc3cc(=O)n4ccccc4n3)c2)cc1Cl`, for which the survival was 87% (inactive).
With `Cc1ccc2nc(-c3ccc(F)cc3)c(NC(C)(C)CC(C)(C)C)n2c1`, the survival is 14% (active).
Then `COc1ccc(CNC(=O)c2ccc3nc(CCc4ccccc4)oc3c2)cc1`, with -2% (active); and `Fc1ccc(CSc2nncn3c2cc2occc23)c(Cl)c1`, with 88% (inactive); and `CS(=O)(=O)NCCc1csc2nc(-c3ccccc3)nn12`, with -4% (active).
Consider `CC(=O)c1cc2c(cc1N/C(=N/S(=O)(=O)c1ccc(Br)cc1)c1ccccc1)OCO2`, for which the survival is 69% (inactive).
Then `COc1ccc(CNC(=O)C(=O)NCC(c2ccc3c(c2)OCO3)N2CCOCC2)cc1` (centres undefined), with 80% (inactive).
On to `COc1cccc(CNC(=O)CCC(=O)N2CC3CCCN3c3ccccc32)c1` (centres undefined), for which the survival was 65% (inactive).
`Cc1ccc(C2C=C(c3ccccc3)Nc3nc(NS(=O)(=O)c4ccccc4)nn32)cc1` (centres undefined): the survival was 83% (inactive).
On to `CCC(=O)N1c2ccccc2CC1C(=O)NCCCN1CCN(c2ccc(OC)cc2)CC1` (centres undefined), for which the survival was 88% (inactive).
Consider `COc1ccc(C2=NC(c3ccncc3)=Nc3ccc(Br)cc3N2)cc1`, for which the survival is 94% (inactive).
Then `CC(=O)N1CCCC1c1nc2ccccc2n1Cc1cccc(C)c1` (centres undefined), with 85% (inactive); and `Cc1ccc(NC2=C(CC(=O)O)C(c3ccc(F)cc3)N(c3ccc(C)cc3)C2=O)cc1` (centres undefined), with 74% (inactive); and `CCOc1ccc(C(=O)NCC(c2ccco2)S(=O)(=O)c2ccc(C)cc2)cc1` (centres undefined), with 85% (inactive).
On to `COc1ccc(NC(=O)COc2ccc(S(=O)(=O)NC3CCCCC3)cc2)cc1OC`, for which the survival is 74% (inactive).
For `Oc1ccc(NCc2ccccc2OCc2ccccc2Cl)cc1`, the survival was 82% (inactive).
As for `CCOc1ccc(S(=O)(=O)c2c(C(=O)c3ccc(C)c(C)c3)cnc3ccccc23)cc1`, the survival was 80% (inactive).
Turning to `CCC(C)NS(=O)(=O)c1ccc(N2CCCCS2(=O)=O)cc1` (centres undefined), the survival was 135% (inactive).
As to `O=S(=O)(c1ccc(Br)cc1)N1CCn2cccc2C1c1ccc(Br)cc1` (centres undefined), the survival was 65% (inactive).
Take `COc1ccc(NC(=O)c2cc3c(=O)n(Cc4cccs4)ccc3nc2C)cc1`: the survival was 59% (inactive).
As to `Cc1ccc(-n2nc(C)c3nc(CCC(=O)Nc4ccc(F)cc4)c(=O)n(C)c32)cc1`, the survival was 80% (inactive).
Then `O=C(Cn1cc(S(=O)(=O)Cc2ccccc2Cl)c2ccccc21)NCCc1ccccc1`, with 65% (inactive); and `Cc1cccc(OC(=O)c2cc(-c3ccc(C)c(C)c3)on2)c1`, with -7% (active); and `Cc1ccc(-n2ncc3c(N(CCO)Cc4ccccc4)ncnc32)cc1`, with 0% (active).
As to `CC(=O)c1cccc(NC(=O)C2CCN(S(=O)(=O)c3ccc4[nH]c(=O)ccc4c3)CC2)c1`, the survival was 75% (inactive).
For the compound `CC1Cc2ccccc2N1C(=O)c1cc2n(n1)C(C(F)(F)F)CC(c1ccco1)N2` (centres undefined), the survival was 110% (inactive).
To `CCc1ccc(Sc2cc(C(=O)NCCCN3CCC(C)CC3)c3ccccc3n2)cc1` belongs 68% (inactive); to `Cc1cc(S(=O)(=O)Nc2ccc(O)c(Sc3nc4ccccc4s3)c2)ccc1Cl`, -2% (active); to `Cc1ccc(NC(=O)Cn2c(=O)n(CCC(C)C)c(=O)c3cccnc32)cc1C`, 90% (inactive).
`N#Cc1c(-n2ncnc2-c2ccccc2C(F)(F)F)sc2c1CCCCC2`: the survival was 4% (active).
Take `Cc1c(Cl)cccc1-n1nnc(-c2nc(-c3ccc4c(c3)OCO4)no2)c1C`: the survival was 73% (inactive).
Then `COc1cccc(OCc2nc3ccccc3n2Cc2ccccc2)c1`, with 86% (inactive); and `COc1cccc(-c2cc(C(=O)Nc3cnn(Cc4ccc(Cl)cc4Cl)c3)no2)c1`, with 112% (inactive).
